Each structure is given as a SMILES string. Records with an inconclusive call do not appear. A call without a number means that no potency is given here. A number with no mark means an inactive call. Activity calls are given as the source filed them. Calls follow the shape of the dose curve; as a rule, active = well fitted activation curve with a large enough effect in the repeat runs; inconclusive = weak or mixed curves; inactive = flat fitted curve, though single readings scatter.
Potency is read from the fitted curve at half-maximal effect.

A short description of the test: A CellTox Green Cytotoxicity Assay to monitor cytotoxicity in HEK293 cells - 24 hour (AID 1224875). Also: nearly all actives have a fitted effect of over 45% in size. As to conditions: CellTox Green fluorescence; series mostly up to 76.8 µM. An excerpt: National Center for Advancing Translational Sciences [NCATS]
NIH Chemical Genomics Center [NCGC]
U.S. Environmental Protection Agency [EPA]
National Institutes of Environmental Health Sciences [NIEHS]
National Toxicology Program [NTP]
Cell-based models are critical for drug discovery. Determining the natural cytotoxic effects resulting from test compounds is an essential research activity. A CellTox Green Cytotoxicity Assay to monitor cytotoxicity in real time of continues cell culture during 40 hours of the compound treatment was used to screen Tox21 10K library compounds in Hek293 cells. CellTox Green Cytotoxicity Assay is a nonlytic, homogeneous, biofluorescent method to measure cytotoxicity in cell culture after experimental manipulation. The assay system uses a proprietary asymmetric cyanine dye that is excluded from viable cells but preferentially stains the dead cell's DNA. […] Viable cells produce no appreciable increases in fluorescence. Therefore, the fluorescence signal produced by the binding interaction with dead cell DNA is proportional to cytotoxicity.
The mixture of Hek293 cell suspension and reagents were dispensed at 600cells/6 ul/well in 1536-well tissue culture treated black solid bottom plates using a Multidrop dispenser. After the assay plates were incubated at a 37 C/5% CO2 incubator for 5 hours, 23 nL of compounds dissolved in DMSO, positive and negative controls was transferred to the assay plate by a pintool work station. The plates were incubated at 37 C for 40 hours. The fluorescence intensity were measured at 0h, 8h, 16h, 24h, 32h and 40h time points using ViewLux plate reader during compound treatment.
With `Nc1nc2c(ncn2COC(CO)CO)c(=O)[nH]1`, the Potency entry was “inactive”. The same measure, in the same setting: the same measure for `CC(C(=O)O)c1ccc(CC2CCCC2=O)cc1` (stereo not given): “inactive”; for `O=C(CCCN1CCC(O)(c2cccc(C(F)(F)F)c2)CC1)c1ccc(F)cc1`: “inactive”; for `COCCc1ccc(OCC(O)CNC(C)C)cc1` (stereo not given): “inactive”.

Consider `O=C1NC(=O)[C@@]2(CCOc3ccc(F)cc32)N1`, for which the Potency entry was “inactive”. In the case of `C[C@@H]1CCN(C(=O)[C@H](CCCN=C(N)N)NS(=O)(=O)c2cccc3c2NC[C@H](C)C3)[C@@H](C(=O)O)C1`, the Potency result is “inactive”.

With `CCCCCSCCCCC`, the Potency result was “inactive”. With `Cc1c(O)cccc1O`, the Potency result is “inactive”. The same measure, in the same setting: the same measure for `CN1CCCC1`: “inactive”; for `CCO/C([O-])=N/c1c[n+](N2CCOCC2)no1`: “inactive”; for `CN1CC(=O)NC1=N`: “inactive”.

Consider `O=C(CCCN1CCN(c2ccccn2)CC1)c1ccc(F)cc1`, for which the Potency entry is “inactive”. As to `CCc1ccc(O)c(OC)c1`, the Potency result was “inactive”. With `CCOC(=O)[C@H](CCc1ccccc1)N[C@@H](C)C(=O)N1[C@H](C(=O)O)C[C@@H]2CCC[C@@H]21`, the Potency result is “inactive”. With `CCOC(=O)c1cccc(N)c1`, the Potency result is “inactive”. The same measure, in the same setting: with `CCS(=O)(=O)c1ccc(OC)c(C(=O)OC)c1` the entry was “inactive”. For the compound `FC1(F)C(F)(F)C(F)(F)C2(F)C(F)(F)C(F)(F)C(F)(F)C(F)(F)C2(F)C1(F)F` (stereo not given), the Potency entry is “inactive”.

On to `C=C[Si](OC(=C)C)(OC(=C)C)OC(=C)C`, for which the Potency entry was “inactive”.

On to `OCCOc1ccc(OCCO)cc1`, for which the Potency result was “inactive”.

As to `CCOc1ccc(C(=O)OCCN(CC)CC)cc1`, the Potency result is “inactive”.

For `CC(C)(C)c1nnc(NS(=O)(=O)c2ccccc2)s1`, the Potency entry is “inactive”.

As to `CCCCC(CC)COC(=O)c1ccccc1O` (stereo not given), the Potency entry was “inactive”.

Take `CCOC(=O)Nc1ccc(NCc2ccc(F)cc2)nc1N`: the Potency result was “inactive”.

Turning to `CCCCCOC(=O)CCCCC`, the Potency result is “inactive”.

Consider `Cc1cccc(C)c1NC(=O)C(C)N` (stereo not given), for which the Potency is 21.3 µM (active). For the compound `N[C@@H](C(=O)N[C@@H]1C(=O)N2C(C(=O)O)=C(Cl)CS[C@H]12)c1ccccc1`, the activity change was 0.0795% [at 6.97 µM, hits give high values]. As to `CCCCNC(=O)NCCCC`, the Potency entry was “inactive”.

As to `C=COCC1CCC(CO)CC1` (stereo not given), the Potency entry is “inactive”. On to `OC[C@]1(O)OC[C@@H](O)[C@H](O)[C@@H]1O`, for which the Potency result is “inactive”. Same read-out and setting: with `CC(=O)CC(C)C` the entry was “inactive”; with `CC(=O)OCC(=O)[C@@]1(O)CC[C@H]2[C@@H]3CCC4=CC(=O)CC[C@]4(C)[C@H]3C(=O)C[C@@]21C`, “inactive”; with `OCCCC1CCCCC1`, “inactive”.

Consider `NCCc1cnc[nH]1`, for which the Potency result is “inactive”.

Consider `CCn1nc(C(=O)O)c(=O)c2cc3c(cc21)OCO3`, for which the Potency result was “inactive”. On the same count and under the same terms, with `COC(=O)CC(C)=O` the entry was “inactive”; with `CC(=O)OCC(CCn1cnc2cnc(N)nc21)COC(C)=O`, “inactive”; with `CC(=O)N(CC(O)CO)c1c(I)c(C(=O)NCCO)c(I)c(C(=O)NCC(O)CO)c1I` (stereo not given), “inactive”.

With `ClC(Cl)(Br)Br`, the Potency result is “inactive”. For the compound `CC/C=C\CC/C=C/CO`, the Potency result is “inactive”. Still for that read-out and setting: the same measure for `O=C[C@H](O)[C@@H](O)[C@H](O)[C@H](O)CO`: “inactive”.
